# Results: PubChem BioAssay
# Calls of active or inactive are those of the source.
# Key:
# [1] = binders of probe aFSTL3 on microarray, primary screen, stem cell growth factor project, biochemical, small-molecule microarray, fluorescence 635/667 (AID 1064); conditions: higher = more signal;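 also: measures binding of the biotinylated anti-FSTL3 antibody to printed compounds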
# [2] = binders from COS7 lysate, DM2A8 probe, primary screen, torsin A project, cell lysate, small-molecule microarray, fluorescence 635/667 (AID 1065); conditions: higher = more signal, COS7 lysate expressing mutant human TOR1A
# [3] = binders of probe aFGF2 on microarray, primary screen, stem cell growth factor project, biochemical, small-molecule microarray, fluorescence 635/667 (AID 1067); conditions: higher = more signal;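 also: measures binding of biotinylated aFGF2 protein to printed compounds on slides; z-score merges feature fluorescence and signal-to-noise across triplicate slides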
# [4] = binders of probe aFGF10 on microarray, primary screen, stem cell growth factor project, biochemical, small-molecule microarray, fluorescence 635/667 (AID 1071); conditions: higher = more signal;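 also: score merges 667 nm spot intensity and signal to noise from triplicate slides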
# [5] = biological target: Neurogenic locus notch homolog protein 2 (Homo sapiens) (UniProt Q04721); experiment: Notch2 binders on small-molecule microarrays, primary screen, biochemical, small-molecule microarray, 635 nm fluorescence, stem cell growth factors (AID 1073); conditions: Notch2 binding, higher = more signal
# [6] = biological target: Pro-neuregulin-1, membrane-bound isoform (Homo sapiens) (UniProt Q02297); experiment: NRG1 binders on small-molecule microarrays, primary screen, psychiatric disease protein project, biochemical, small-molecule microarray, fluorescence 635/667 (AID 1075); conditions: NRG1 binding, 635 nm fluorescence, higher = more signal;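 also: score combines 667 nm spot fluorescence with signal to noise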
# [7] = tested on: Neuregulin-1 EGF-like domain; experiment: binders of neuregulin-1 EGF-like domain, primary screen, biochemical, small-molecule microarray, 635 nm fluorescence (AID 1081); conditions: small-molecule microarray binding, higher = more signal;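 also: binding of the protein to compounds printed on small-molecule microarray slides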
# [8] = FRG1 promoter luciferase signal modulators, primary screen, FRG1 inhibition for FSHD, cell-based, C2C12 myotubes, firefly/Renilla luciferase, luminescence (AID 1084); conditions: higher = more signal, called active from +8 up or from −8 down
# [9] = binders of probe aFST on microarray, primary screen, stem cell growth factor project, biochemical, small-molecule microarray, fluorescence 635/667 (AID 1086); conditions: higher = more signal;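 also: score merges 667 nm fluorescence with signal-to-noise of each printed compound spot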
# [10] = binders of probe aHhip on microarray, primary screen, stem cell growth factor project, biochemical, small-molecule microarray, fluorescence 635/667 (AID 1087); conditions: higher = more signal;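 also: score merges spot fluorescence at 667nm with spot signal to noise ratio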
# Chain of Neurogenic locus notch homolog protein 2 (Homo sapiens) (Q04721 whole entry, looked up, canonical isoform): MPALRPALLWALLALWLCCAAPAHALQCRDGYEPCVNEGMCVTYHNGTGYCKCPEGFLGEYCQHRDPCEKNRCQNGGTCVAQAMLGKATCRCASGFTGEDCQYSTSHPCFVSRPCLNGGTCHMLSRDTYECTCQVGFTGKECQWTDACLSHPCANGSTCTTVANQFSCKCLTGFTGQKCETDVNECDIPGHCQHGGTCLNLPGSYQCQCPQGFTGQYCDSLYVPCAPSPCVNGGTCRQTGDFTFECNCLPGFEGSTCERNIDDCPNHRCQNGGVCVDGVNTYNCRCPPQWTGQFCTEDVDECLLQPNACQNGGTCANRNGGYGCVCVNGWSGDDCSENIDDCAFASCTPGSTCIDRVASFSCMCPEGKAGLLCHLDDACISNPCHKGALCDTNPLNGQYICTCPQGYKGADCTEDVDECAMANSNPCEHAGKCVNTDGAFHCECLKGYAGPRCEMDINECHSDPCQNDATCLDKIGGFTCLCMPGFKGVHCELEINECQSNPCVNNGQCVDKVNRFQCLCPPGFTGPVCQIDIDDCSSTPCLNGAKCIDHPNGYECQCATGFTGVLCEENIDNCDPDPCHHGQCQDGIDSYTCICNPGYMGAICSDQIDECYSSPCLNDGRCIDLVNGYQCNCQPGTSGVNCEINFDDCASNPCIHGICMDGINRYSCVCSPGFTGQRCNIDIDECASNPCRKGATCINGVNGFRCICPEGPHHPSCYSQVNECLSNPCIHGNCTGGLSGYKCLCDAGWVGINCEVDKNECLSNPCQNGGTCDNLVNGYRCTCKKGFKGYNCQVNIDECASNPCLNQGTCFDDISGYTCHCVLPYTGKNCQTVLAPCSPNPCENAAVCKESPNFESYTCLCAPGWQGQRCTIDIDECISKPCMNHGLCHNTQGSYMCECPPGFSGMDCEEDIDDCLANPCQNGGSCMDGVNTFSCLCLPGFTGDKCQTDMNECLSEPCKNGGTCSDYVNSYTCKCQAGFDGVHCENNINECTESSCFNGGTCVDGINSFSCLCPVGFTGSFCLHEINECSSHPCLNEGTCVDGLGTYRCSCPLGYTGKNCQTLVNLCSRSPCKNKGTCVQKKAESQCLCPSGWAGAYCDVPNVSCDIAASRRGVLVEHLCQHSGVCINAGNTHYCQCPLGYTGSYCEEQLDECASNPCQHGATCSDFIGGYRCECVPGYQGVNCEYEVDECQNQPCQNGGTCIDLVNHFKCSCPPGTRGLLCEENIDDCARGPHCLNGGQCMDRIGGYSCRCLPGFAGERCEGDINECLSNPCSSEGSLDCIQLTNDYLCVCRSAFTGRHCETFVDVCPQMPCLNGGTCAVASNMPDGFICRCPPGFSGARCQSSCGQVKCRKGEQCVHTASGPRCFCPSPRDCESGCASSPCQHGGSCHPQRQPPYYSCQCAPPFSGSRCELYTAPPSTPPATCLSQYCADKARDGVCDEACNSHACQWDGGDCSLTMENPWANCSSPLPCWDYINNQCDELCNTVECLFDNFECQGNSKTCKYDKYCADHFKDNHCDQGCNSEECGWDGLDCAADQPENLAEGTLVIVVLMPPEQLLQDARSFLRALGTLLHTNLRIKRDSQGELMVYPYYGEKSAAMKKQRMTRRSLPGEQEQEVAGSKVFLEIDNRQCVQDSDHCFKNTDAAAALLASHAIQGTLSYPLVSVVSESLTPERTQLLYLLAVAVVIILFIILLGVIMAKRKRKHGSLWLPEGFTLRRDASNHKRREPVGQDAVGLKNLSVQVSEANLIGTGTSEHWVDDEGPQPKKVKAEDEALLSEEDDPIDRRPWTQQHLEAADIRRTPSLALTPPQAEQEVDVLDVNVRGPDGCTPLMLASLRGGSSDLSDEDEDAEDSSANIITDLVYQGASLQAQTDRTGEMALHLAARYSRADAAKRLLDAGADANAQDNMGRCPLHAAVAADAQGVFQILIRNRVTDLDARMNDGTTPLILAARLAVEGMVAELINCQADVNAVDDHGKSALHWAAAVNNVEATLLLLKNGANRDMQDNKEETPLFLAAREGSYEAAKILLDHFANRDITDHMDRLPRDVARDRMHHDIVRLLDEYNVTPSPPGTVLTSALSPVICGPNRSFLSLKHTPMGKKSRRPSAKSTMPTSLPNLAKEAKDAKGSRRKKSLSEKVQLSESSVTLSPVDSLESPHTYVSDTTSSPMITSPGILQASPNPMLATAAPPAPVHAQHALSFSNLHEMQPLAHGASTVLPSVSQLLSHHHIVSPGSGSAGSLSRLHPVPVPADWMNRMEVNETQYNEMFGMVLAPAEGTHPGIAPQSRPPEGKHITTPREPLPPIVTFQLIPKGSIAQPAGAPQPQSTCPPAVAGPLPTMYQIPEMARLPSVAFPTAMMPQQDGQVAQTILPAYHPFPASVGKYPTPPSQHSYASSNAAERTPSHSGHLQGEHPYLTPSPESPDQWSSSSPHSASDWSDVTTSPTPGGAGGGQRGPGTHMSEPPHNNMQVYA
# Chain of Pro-neuregulin-1, membrane-bound isoform (Homo sapiens) (Q02297 whole entry, looked up, the tested form may be a part, canonical isoform): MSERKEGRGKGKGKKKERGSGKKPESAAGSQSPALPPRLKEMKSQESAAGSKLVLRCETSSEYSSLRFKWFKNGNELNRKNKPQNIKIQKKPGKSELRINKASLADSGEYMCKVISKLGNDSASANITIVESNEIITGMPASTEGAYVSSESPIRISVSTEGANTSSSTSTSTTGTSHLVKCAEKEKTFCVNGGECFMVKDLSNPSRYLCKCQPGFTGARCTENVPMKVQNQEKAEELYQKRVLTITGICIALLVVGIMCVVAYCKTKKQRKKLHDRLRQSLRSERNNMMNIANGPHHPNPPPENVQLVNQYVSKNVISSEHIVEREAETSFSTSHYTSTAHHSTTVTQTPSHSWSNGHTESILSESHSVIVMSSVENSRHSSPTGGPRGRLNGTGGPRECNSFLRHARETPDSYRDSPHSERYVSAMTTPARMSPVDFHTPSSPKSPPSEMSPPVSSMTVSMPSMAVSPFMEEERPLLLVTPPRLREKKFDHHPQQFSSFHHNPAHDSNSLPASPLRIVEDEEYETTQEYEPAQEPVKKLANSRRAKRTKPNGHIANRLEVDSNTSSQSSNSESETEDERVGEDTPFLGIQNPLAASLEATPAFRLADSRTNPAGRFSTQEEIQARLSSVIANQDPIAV
Compound,composite z-score [1],composite z-score [2],composite z-score [3],composite z-score [4],composite z-score [5],composite z-score [6],composite z-score [7],z-score [8],composite z-score [9],composite z-score [10]
C=CCNC(=O)[C@@H]1[C@H]2C(=O)O[C@H](c3ccccc3)[C@H](c3ccccc3)N2[C@H](c2ccc(OCCO)cc2)[C@@]12C(=O)N(C(=O)OCCOC)c1ccc(C#CCCO)cc12,-0.209,-0.28,-0.0203,0.508,1.33,1.24,1.19,-0.0789 (inactive),0.273,-0.164
O=c1cccc(-c2ccco2)o1,-0.539,0.336,-0.132,0.694,0.386,0.904,0.498,0.557 (inactive),0.0153,-0.0994
C[C@@]12COC[C@]13C=C(Br)[C@H](C2)[C@@]1(CO1)C3=O,0.129,-1.21,-0.04,-0.455,-0.895,-0.708,-1.12,-0.293 (inactive),-0.476,-0.134
COCCOC(=O)N1C(=O)[C@@]2(c3cc(C#CCCO)ccc31)[C@H](C(N)=O)[C@H]1C(=O)O[C@H](c3ccccc3)[C@H](c3ccccc3)N1[C@@H]2c1ccc(OCCO)cc1,-0.0241,0.657,-0.0202,0.48,1.43,1.1,1.17,0.478 (inactive),0.439,-0.0994
COC(=O)[C@@]1(Cc2ccccc2)[C@H]2c3cc(C(=O)N4CCCC4)n(CCSCCO)c3C[C@H]2CN1C(=O)c1ccccc1,0.729,0.773,0.457,0.525,1.83,1.66,1.37,-0.906 (inactive),0.894,0.189
CC(C)OC(=O)CC(=O)CC(O)c1ccc([N+](=O)[O-])cc1 (stereo not given),0.231,0.219,0.0033,0.307,0.795,0.0916,0.438,0.719 (inactive),0.0731,-0.123
COCCOC(=O)N1C(=O)[C@@]2(c3cc(C#CCC(C(=O)OC)C(=O)OC)ccc31)[C@H](c1ccc(O)cc1)N1[C@H](c3ccccc3)[C@H](c3ccccc3)OC(=O)[C@H]1[C@@H]2C(=O)NC[C@H](O)c1ccccc1,-0.32,0.63,0.0521,0.144,0.147,1.12,1.04,1.15 (inactive),0.169,0.0749
C=C(CCCC)C(=O)CC[C@@H](OC(=O)c1cccnc1)c1ccc(OCCO)cc1,-0.449,0.887,-0.0894,0.681,0.214,0.89,1.19,0.84 (inactive),0.204,-0.0645
COc1cc2c(cc1O)C(c1cccs1)N(Cc1sc3ccccc3c1Cl)CC2 (stereo not given),-0.181,1.14,0.115,1.18,1.55,2.09,1.42,-0.19 (inactive),1.11,3.57
O=C1OCCC=C[C@H]2OC34C=CCN(c5ccc(Cl)cc5)C(=O)[C@H]3N(CCCCCCO)C(=O)[C@@H]4C12 (stereo not given in full),0.43,-0.0789,-0.116,-0.683,-0.879,-0.221,1.24,0.45 (inactive),-0.257,-0.226
Cc1ccc(S[C@]2(C(=O)NC(C)C)CC(=O)N(C(C)C)[C@@H]2c2ccc(CO)cc2I)cc1,-0.244,-0.242,-0.0272,0.145,0.0213,0.637,1.05,-0.13 (inactive),-0.198,0.0749
CCCNC(=O)[C@@]1(Sc2ccc(C)cc2)CC(=O)N(C(C)C)[C@@H]1c1ccc(CO)cc1I,1.2,0.0023,-0.104,-0.77,-1.06,1.98,-0.0039,-0.733 (inactive),-0.433,-0.0994
COc1ccc(C(O)C2C=CC3C(=O)N(c4ccccc4)C(=O)C3N2Nc2ccccc2F)cc1 (stereo not given),0.109,0.67,-0.0747,-0.0293,1.4,1.8,1.18,0.425 (inactive),0.115,-0.0296
COCCOC(=O)N1C(=O)[C@@]2(c3ccccc31)[C@H](c1ccc(OCCO)cc1)N1[C@H](c3ccccc3)[C@H](c3ccccc3)OC(=O)[C@H]1[C@@H]2C(=O)N1CCCCCCC1,4.01,2.82,1.05,1.52,1.86,3.07,1.54,-3.1 (inactive),3.82,2.75
CCOC(=O)C=Cc1ccccc1O,-0.13,0.0396,-0.0156,0.205,0.578,-0.0345,0.614,0.911 (inactive),0.245,-0.0003
CCOC(=O)C[C@H]1[C@H](OC(=O)c2ccc(C(=O)c3ccccc3)cc2)[C@@H](NC(=O)CC(C)C)c2cc(OCCCO)ccc2N1C(=O)Cc1ccc(OC)cc1,0.134,0.819,-0.105,0.209,0.342,0.517,0.2,-1.69 (inactive),0.51,-0.0074
CC(C)CNC(=O)[C@@]1(C)c2ccccc2C(=O)N(Cc2cc(C(F)(F)F)cc(C(F)(F)F)c2)[C@H]1c1ccc(CO)cc1,0.0317,0.0213,-0.178,-0.278,-0.474,-0.12,0.492,-1.43 (inactive),-0.635,0.0156
COCCOC(=O)N1C(=O)[C@@]2(c3cc(C#CCC(C(=O)OC)C(=O)OC)ccc31)[C@H](c1ccc(OCCO)cc1)N1[C@H](c3ccccc3)[C@H](c3ccccc3)OC(=O)[C@H]1[C@@H]2C(=O)Nc1nc2ccccc2s1,-0.0598,0.215,-0.17,0.383,1.22,-0.0762,1.23,4.65 (inactive),0.524,-0.148
C=C(/C(=C/C[C@H](OC(=O)c1ccncc1)c1ccccc1OCCO)c1cnc2ccccc2c1)C(C)C,-0.145,0.763,-0.0316,1.18,1.55,1.01,1.22,-0.0406 (inactive),0.853,-0.112
COCCOC(=O)N1C(=O)[C@@]2(c3cc(C#CC4(O)CCCCCC4)ccc31)[C@H](C(=O)N1CCN(c3ncccn3)CC1)[C@H]1C(=O)O[C@H](c3ccccc3)[C@H](c3ccccc3)N1[C@@H]2c1ccccc1OCCO,-0.215,0.825,-0.0195,0.452,1.08,0.239,1.05,0.041 (inactive),0.474,0.0515
[N-]=[N+]=NC[C@H](Cc1ccccc1)NC(=O)c1ccccc1,-0.259,0.2,-0.107,-0.168,-0.0596,-0.0451,-0.123,1.43 (inactive),0.135,-0.0618
[N-]=[N+]=NCc1ccccc1[C@@H]1OC(c2ccc(OCCCO)cc2)=N[C@]1(Cc1ccccc1N=[N+]=[N-])C(=O)N1CCCCC1,-0.0244,1.17,-0.0599,0.227,1.55,1.16,1.23,-0.878 (inactive),0.882,0.38
CN1C(=O)C2C=CC(C(O)c3cc(C(F)(F)F)cc(C(F)(F)F)c3)N(Nc3ccccc3)C2C1=O (stereo not given),-0.481,-0.229,-0.0656,0.05,0.245,0.862,1.25,0.715 (inactive),-0.106,-0.0994
Cc1ccc(F)cc1S(=O)(=O)N[C@@H]1CCN(Cc2cccc3[nH]ccc23)C1,1.05,0.871,-0.0894,0.513,0.37,1.38,0.379,-0.762 (inactive),-0.0112,-0.0994
NCCCCCNC(=O)[C@H]1C[C@H]2C(=O)N[C@@H](Cc3ccccc3)C(=O)N2[C@H]1c1ccc(O)cc1,2.14,-0.045,0.175,0.199,0.685,1.73,0.573,0.902 (inactive),1.46,0.883
CS(=O)(=O)CCOC(=O)C1=CC(CCCO)=CC(C2CC2)N(Cc2cccc(OC(F)(F)F)c2)C=C1C(=O)OCCS(C)(=O)=O (stereo not given),-0.527,0.314,-0.0734,0.147,-0.116,1.07,0.897,0.677 (inactive),0.0187,-0.0994
COc1cc(CO)cc(I)c1O[C@H]1C=C(C(=O)NCCO)C[C@@H](NCC2CCCCC2)[C@@H]1O,-0.149,-0.422,-0.0506,0.542,0.481,0.579,0.652,-1.14 (inactive),0.638,0.0505
